# Inconclusive results are not listed. Entries that show only a call come without a potency. Activity calls are given as the source filed them. Calls come from the whole dose curve; as a rule, active = well fitted activation curve with a large enough effect in the repeat runs; inconclusive = weak or mixed curves; inactive = flat fitted curve, though single readings scatter.
# Assay: A CellTox Green Cytotoxicity Assay to monitor cytotoxicity in HepG2 cells - 8 hour (AID 1224890); note: nearly all actives have a fitted effect of over 45% in size
# Conditions: CellTox Green fluorescence; series mostly up to 76.8 µM
# Procedure, shortened: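 Using 1536-well format, dye-containing HepG2 suspension was seeded, allowed 5 h at 37 C/5% CO2, dosed by pintool with compounds, positive and negative controls, and imaged for fluorescence across 40 h.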
# Potency is the fitted concentration of half-maximal effect.
row,Compound,Potency
1,Cc1ccc(Cl)c(Nc2ccccc2C(=O)O)c1Cl,inactive
2,Cc1cc(=O)c2c(O)c3c(O)cc(=O)c4c3c3c(cc(O)c1c23)C(C)(C)C=4O,4.65 µM (active)
3,NC1[C@H]2CN(c3nc4c(cc3F)c(=O)c(C(=O)O)cn4-c3ccc(F)cc3F)C[C@@H]12 (stereo not given in full),inactive
4,CCCCCCCCOc1ccc(C(=O)O)cc1,inactive
5,CC1CC(OC(=O)C(O)c2ccccc2)CC(C)(C)N1C (stereo not given),inactive
6,CC(C)(C)C(=O)C(=O)O,inactive
7,CCC1(CO)COCOC1,inactive
8,O=c1cc(-c2ccccc2)oc2cc(O)cc(O)c12,inactive
9,CC[C@]1(O)C[C@H]2CN(CCc3c([nH]c4ccccc34)[C@@](C(=O)OC)(c3cc4c(cc3OC)N(C=O)[C@H]3[C@@](O)(C(=O)OC)[C@H](OC(C)=O)[C@]5(CC)C=CCN6CC[C@]43[C@@H]65)C2)C1,inactive
10,OC(CCN1CCCC1)(c1ccccc1)C1CCCCC1 (stereo not given),inactive
11,CCOC(=O)c1ccc(C#Cc2ccc3c(c2)C(C)(C)CCS3)nc1,inactive
12,COC(=O)[C@H]1[C@H]2C[C@@H]3c4[nH]c5cc(OC)ccc5c4CCN3C[C@H]2C[C@@H](OC(=O)/C=C/c2ccc(O)c(OC)c2)[C@@H]1OC,26.8 µM (active)
13,O=C1c2ccccc2C(=O)C1(O)O,inactive
14,Nc1nnc(-c2ccc([N+](=O)[O-])o2)o1,inactive
15,Oc1ccc(Cl)c2cccnc12,inactive
16,CCCCCCCC/C=C\CCCCCCCCO,inactive
17,Nc1nc2ccc([N+](=O)[O-])cc2s1,49 µM (active)
18,CC(CC1c2ccccc2CCc2ccccc21)CN(C)C (stereo not given),inactive

row,Compound,Potency
1,C[C@H]1C[C@H](O)c2ccsc2S1(=O)=O,inactive
2,CO/N=C(/C(=O)N[C@@H]1C(=O)N2C(C(=O)O)=C(COC(N)=O)CS[C@H]12)c1ccco1,inactive
3,COc1ccc(OC(=O)N(CC(=O)O)Cc2ccc(OCCc3nc(-c4ccccc4)oc3C)cc2)cc1,inactive
4,O=C(O)CCc1nc(-c2ccccc2)c(-c2ccccc2)o1,inactive
5,CCC(OCCCOC)OC(C)=O (stereo not given),inactive
6,CC1=C(Br)C(=O)C(Br)=C/C1=C(/c1ccccc1S(=O)(=O)O)c1cc(Br)c(O)c(Br)c1C,inactive
7,CC1=Nc2ccc3ccccc3c2C1(C)C,inactive
8,CN1C(=O)N(c2ccccc2Br)Cc2cnc(Nc3ccc4c(c3)OCC(CO)O4)nc21 (stereo not given),inactive
9,CC(C)C(O)(c1ccc(OC(F)(F)F)cc1)c1cncnc1 (stereo not given),inactive
10,CC(CCC(=O)O)C(=O)O (stereo not given),inactive
11,CN1C(=O)c2ccccc2C1=O,inactive
12,CCOc1ccccc1O[C@H](c1ccccc1)[C@H]1CNCCO1,inactive
13,CCCCCC#CC(=O)OC,inactive
14,NCCNCCO,inactive
15,COC(=O)C1=C(C)NC(C)=C(C(=O)O[C@@H]2CCCN(Cc3ccccc3)C2)[C@@H]1c1cccc([N+](=O)[O-])c1,inactive
16,COc1cc(N)c(Cl)cc1C(=O)NC1CCN(CCCOc2ccc(F)cc2)CC1OC (stereo not given),inactive
17,CS(=O)(=O)c1ccc(-c2cn3ccccc3n2)cc1,inactive

# Reference: PubChem BioAssay (Tox21)
